{"source": "PubChem BioAssay", "note": "Values joined by “and” are separate entries in the source; they are usually repeats but may differ in a detail not shown here. Identical values can stand only once. Active and inactive are the calls of the source.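 How the source made its calls, unless noted: active means z-score of at least 1.8 in each of two replicates, scored against plate mean and spread of sample wells; inactive means the rest.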"}
{"assay": "galactose survival enhancers in mitochondrial complex I cybrids – cell-based, galactose medium, ATP luminescence, primary screen (AID 1645843);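 further: positive z means more ATP and so rescue of galactose-driven cybrid death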", "settings": "complex I mutant cybrid cells, 72 h, stronger effect = higher value"}
{"smiles": "CN(C)CCCSc1ccccc1NC(=O)/C=C/c1ccccc1", "z-score": "-0.09 (inactive) and 0.525 (inactive)"}
{"smiles": "CC(C)(O)c1ccccc1CC[C@@H](SCC1(CC(=O)O)CC1)c1cccc(/C=C/c2ccc3ccc(Cl)cc3n2)c1", "z-score": "0.48 (inactive)"}
{"smiles": "CN1CCN(C2=Nc3cc(F)ccc3Cc3ccccc32)CC1", "z-score": "-0.47 (inactive) and -0.18 (inactive)"}
{"smiles": "CC(=O)Nc1ccc(OCC(O)CNC(C)C)cc1", "note": "(stereo not drawn)", "z-score": "0.68 (inactive)"}
{"smiles": "CC(Oc1c(Cl)cccc1Cl)C1=NCCN1", "note": "(stereo not drawn)", "z-score": "0.71 (inactive) and 0.175 (inactive)"}
{"smiles": "CCCCNc1c(C(=O)OCC)c(C)nc2c1cnn2CC", "z-score": "0.17 (inactive) and 0.34 (inactive)"}
{"smiles": "C[C@]12CCC(=O)C=C1C=C[C@@H]1[C@@H]2CC[C@@]2(C)[C@H]1CC[C@@]21CCC(=O)O1", "z-score": "-0.645 (inactive)"}
{"smiles": "C/C=C/c1ccc(OC)cc1", "z-score": "0.095 (inactive)"}
{"smiles": "CCOC(=O)OC(C)OC1=C(C(=O)Nc2ccccn2)N(C)S(=O)(=O)c2ccccc21", "note": "(stereo not drawn)", "z-score": "0.855 (inactive) and 0.87 (inactive)"}
{"smiles": "COc1ccc(C(=O)NCc2ccc(OCCN(C)C)cc2)cc1OC", "z-score": "0.35 (inactive) and 0.59 (inactive)"}
{"smiles": "C[C@H]1COc2c(C3(N)CC3)c(F)cc3c(=O)c(C(=O)O)cn1c23", "z-score": "0.735 (inactive)"}
{"smiles": "CC(=O)Nc1ccc(CC(=O)O)cc1", "z-score": "0.87 (inactive)"}
{"smiles": "O=C(O)CCC(=O)c1ccc(-c2ccccc2)cc1", "z-score": "0.975 (inactive)"}
{"smiles": "CCN1CC(CCN2CCOCC2)C(c2ccccc2)(c2ccccc2)C1=O", "note": "(stereo not drawn)", "z-score": "0.71 (inactive)"}
{"smiles": "CN1CCCCC1CCN1c2ccccc2Sc2ccc(S(C)=O)cc21", "note": "(stereo not drawn)", "z-score": "0.175 (inactive) and 0.14 (inactive)"}
{"smiles": "Nc1nc2c(ncn2CCC(CO)CO)c(=O)[nH]1", "z-score": "0.83 (inactive) and 0.595 (inactive)"}
{"smiles": "CC(C)(C(=O)c1cccnc1)c1cccnc1", "z-score": "0.18 (inactive)"}
{"smiles": "CCN(CC)C(=O)N1CCN(C)CC1", "z-score": "0.74 (inactive)"}
{"smiles": "COC(=O)CCc1ccc(OCC(O)CNC(C)C)cc1", "note": "(stereo not drawn)", "z-score": "0.52 (inactive) and 0.07 (inactive)"}
{"smiles": "CN(C)/N=N/c1nc[nH]c1C(N)=O", "z-score": "-1.27 (inactive)"}
{"smiles": "CN1CCN(c2c(F)cc3c(=O)c(C(=O)O)cn4c3c2SCC4)CC1", "z-score": "-0.175 (inactive) and 0.05 (inactive)"}
{"smiles": "COc1cc(C(=O)NCc2ccc(OCCN(C)C)cc2)cc(OC)c1OC", "z-score": "0.17 (inactive)"}
{"smiles": "Oc1c(Cl)cc(Cl)c(Cl)c1Cc1c(O)c(Cl)cc(Cl)c1Cl", "z-score": "-1.5 (inactive)"}
{"smiles": "CC(C)NCC(O)c1ccc2ccccc2c1", "note": "(stereo not drawn)", "z-score": "0.85 (inactive) and 0.48 (inactive)"}
{"smiles": "CCN1CCN(c2cc3c(cc2F)c(=O)c(C(=O)O)cn3C2CC2)CC1", "z-score": "-0.045 (inactive) and 0.1 (inactive)"}
{"smiles": "CCCCCCCCCCCCCCCCOP(=O)([O-])OCC[N+](C)(C)C", "z-score": "-0.3 (inactive)"}
{"smiles": "CO[C@]12C[C@@H](COC(=O)c3cncc(Br)c3)CN(C)[C@@H]1Cc1cn(C)c3cccc2c13", "z-score": "1.27 (inactive)"}
{"smiles": "C[n+]1ccccc1/C=N/O", "z-score": "0.085 (inactive)"}
{"smiles": "CN(C/C=C/C#CC(C)(C)C)Cc1cccc2ccccc12", "z-score": "-1.48 (inactive)"}
{"assay": "growth inhibition, single agent or in combination, cell-based, chromothripsis tumors, cisplatin or BGB combos (AID 1671449; in the data active means inhibition above about 80%;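 further: cells exposed for 96 hours; 0% = vehicle DMSO and 100% = killing by high DMSO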)", "settings": "LFS_MB_P medulloblastoma cells, at 0.5 µM, stronger effect = higher value"}
{"smiles": "O=C(O)P(=O)(O)O", "inhibition": "-17.5% (inactive)"}
{"smiles": "C[C@H]1COc2c(C3(N)CC3)c(F)cc3c(=O)c(C(=O)O)cn1c23", "inhibition": "-4.46% (inactive)"}
{"smiles": "Nc1nc2c(ncn2CCC(CO)CO)c(=O)[nH]1", "inhibition": "-31.4% (inactive) and 10.2% (inactive)"}
{"smiles": "CN(C)/N=N/c1nc[nH]c1C(N)=O", "inhibition": "-23.9% (inactive) and -10.4% (inactive)"}
{"smiles": "CC1CCc2cc(F)cc3c(=O)c(C(=O)O)cn1c23", "note": "(stereo not drawn)", "inhibition": "39.2% (inactive) and -31.9% (inactive)"}
{"smiles": "CCN1CCN(c2cc3c(cc2F)c(=O)c(C(=O)O)cn3C2CC2)CC1", "inhibition": "-14.6% (inactive)"}
{"assay": "growth inhibition, single agent or in combination, cell-based, chromothripsis tumors, cisplatin or BGB combos (AID 1671449);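 further: cells exposed for 96 hours; 0% = vehicle DMSO and 100% = killing by high DMSO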", "settings": "LFS_MB_P medulloblastoma cells, measured here: combination with BGB IC20, at 0.005 µM"}
{"smiles": "O=C(O)P(=O)(O)O", "inhibition": "-17.5%"}
{"smiles": "C[C@H]1COc2c(C3(N)CC3)c(F)cc3c(=O)c(C(=O)O)cn1c23", "inhibition": "-13%"}
{"smiles": "Nc1nc2c(ncn2CCC(CO)CO)c(=O)[nH]1", "inhibition": "18% and -5.86%"}
{"smiles": "CN(C)/N=N/c1nc[nH]c1C(N)=O", "inhibition": "22.6% and -26.8%"}
{"smiles": "CC1CCc2cc(F)cc3c(=O)c(C(=O)O)cn1c23", "note": "(stereo not drawn)", "inhibition": "-29.5% and 27.9%"}
{"smiles": "CCN1CCN(c2cc3c(cc2F)c(=O)c(C(=O)O)cn3C2CC2)CC1", "inhibition": "-15.1%"}
{"assay": "growth inhibition, single agent or in combination, cell-based, chromothripsis tumors, cisplatin or BGB combos (AID 1671449);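 further: cells exposed for 96 hours; 0% = vehicle DMSO and 100% = killing by high DMSO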", "settings": "LFS_MB_P medulloblastoma cells, measured here: combination with BGB IC40, at 0.005 µM"}
{"smiles": "O=C(O)P(=O)(O)O", "inhibition": "-19.7%"}
{"smiles": "C[C@H]1COc2c(C3(N)CC3)c(F)cc3c(=O)c(C(=O)O)cn1c23", "inhibition": "-17.8%"}
{"smiles": "Nc1nc2c(ncn2CCC(CO)CO)c(=O)[nH]1", "inhibition": "-15.5% and -23.1%"}
{"smiles": "CN(C)/N=N/c1nc[nH]c1C(N)=O", "inhibition": "-4.64% and -12.1%"}
{"smiles": "CC1CCc2cc(F)cc3c(=O)c(C(=O)O)cn1c23", "note": "(stereo not drawn)", "inhibition": "-17.3% and 13.7%"}
{"smiles": "CCN1CCN(c2cc3c(cc2F)c(=O)c(C(=O)O)cn3C2CC2)CC1", "inhibition": "-16%"}
{"assay": "growth inhibition, single agent or in combination, cell-based, chromothripsis tumors, cisplatin or BGB combos (AID 1671449);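 further: cells exposed for 96 hours; 0% = vehicle DMSO and 100% = killing by high DMSO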", "settings": "LFS_MB_P medulloblastoma cells, measured here: combination with BGB IC40, at 0.05 µM"}
{"smiles": "O=C(O)P(=O)(O)O", "inhibition": "-16.3%"}
{"smiles": "C[C@H]1COc2c(C3(N)CC3)c(F)cc3c(=O)c(C(=O)O)cn1c23", "inhibition": "-33.8%"}
{"smiles": "Nc1nc2c(ncn2CCC(CO)CO)c(=O)[nH]1", "inhibition": "-8% and -22.9%"}
{"smiles": "CN(C)/N=N/c1nc[nH]c1C(N)=O", "inhibition": "6.08% and -27.5%"}
{"smiles": "CC1CCc2cc(F)cc3c(=O)c(C(=O)O)cn1c23", "note": "(stereo not drawn)", "inhibition": "-16.4% and 38.8%"}
{"smiles": "CCN1CCN(c2cc3c(cc2F)c(=O)c(C(=O)O)cn3C2CC2)CC1", "inhibition": "-15.4%"}
